From PubChem BioAssay
Sampled rows, rich in hits. Any-hit rate of the full collection: about 1.5%.
CD11b adhes enh: CD11b/CD18-fibrinogen binding enhancement; 93,000 compounds, 0.07% hits; AID 1499; K562 CD11b/CD18 adhesion to fibrinogen, ATPlite luminescence; activation, % at 10 µM; P05107+P11215;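 active = 10 µM primary screen giving 50% or more activity, confirmed by 40% or more on retest at that dose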
HePTP inh: blocks human HePTP tyrosine phosphatase; P35236; recombinant HePTP phosphatase activity, OD absorbance; inhibition, % at 20 µM; 110,000 compounds, 0.64% hits; in the data active = inhibition above about 50%;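 note: plate controls were vehicle for no effect and reference inhibitor for full effect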
Target sequence (P35236 whole entry, looked up): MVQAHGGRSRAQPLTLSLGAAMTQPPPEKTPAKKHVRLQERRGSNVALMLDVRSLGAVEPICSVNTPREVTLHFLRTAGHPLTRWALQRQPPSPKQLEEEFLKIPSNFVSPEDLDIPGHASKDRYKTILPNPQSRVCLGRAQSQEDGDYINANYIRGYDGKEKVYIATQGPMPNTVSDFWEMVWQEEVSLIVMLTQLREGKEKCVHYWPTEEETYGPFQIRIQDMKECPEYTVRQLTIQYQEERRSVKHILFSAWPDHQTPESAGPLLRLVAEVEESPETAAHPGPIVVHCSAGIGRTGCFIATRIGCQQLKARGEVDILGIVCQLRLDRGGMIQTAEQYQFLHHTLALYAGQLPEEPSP
PLAP activator: activates human placental alkaline phosphatase. purified PLAP enzyme, luminescent substrate read-out; hits give high values. activation fold at 20 µM. 96,000 compounds, 1.2% hits. AID 696; in the data active = activation fold above about 2
Mac1 fbg inh: inhibitors of human CD11b/CD18 binding to fibrinogen; P05107+P11215; K562 CD11b/CD18 adhesion to fibrinogen, ATPlite luminescence; Mn2+ added to activate the integrin; inhibition, % at 10 µM; 93,000 compounds, 0.54% hits; AID 1497;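 active = primary inhibition of 50% or more at 10 µM, then 40% or more on retest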
* = called active by the depositor; . = not tested or not shown.

SMILES | CD11b adhes enh | HePTP inh | PLAP activator | Mac1 fbg inh
O=C(COc1cccc(Cl)c1)N/N=C\c1cccnc1 | . | 2 | . | .
Cc1cccc(Nc2ncnc3nc[nH]c23)c1 | . | 2 | . | .
Cc1ccc(C(=O)NNC(=O)C2CCN(Cc3ccc(Cl)c(Cl)c3)CC2)cc1 | -8 | . | 1.1 | -5
O=C(Nc1ccc(-c2nc3ccccc3[nH]2)cc1)c1cccc(Br)c1 | . | 102* | . | .
CC(C)(C#N)NCCCCCCNC(C)(C)C#N | . | -3 | . | .
CCN(CC(=O)Nc1ccccc1Br)Cc1nc2ccccc2c(=O)[nH]1 | . | . | 2.3* | .
CCOC(=O)c1c(C)[nH]c(C(=O)OC/C(O)=C(\C#N)c2nc3ccccc3[nH]2)c1C | 49 | 8 | 2.1* | -34
CC1(C)CC(=O)c2cnn(-c3nc4ccccc4[nH]3)c2C1 | 1 | -2 | 2.1* | 1
COc1ccc(C)cc1NC(=O)C(=O)NCc1ccco1 | . | 11 | . | .
CC(=O)NC(c1ccccc1)c1c(OC(=O)c2ccccc2)ccc2ccccc12 (centres undefined) | . | -10 | . | .
O=C1c2cccc3ccc(Cl)c(c23)C(=O)N1O | . | 6 | . | .
Cc1ccccc1COc1ccc(/C(O)=C2/C(=O)C(=O)N(CCCn3ccnc3)C2c2ccco2)cc1 (centres undefined) | -1 | 5 | 2.6* | -6
Cc1cc(NS(=O)(=O)c2ccc(Nc3nc(-c4sc(NC(=O)c5ccccc5)nc4C)cs3)cc2)no1 | -5 | . | 1.8 | 79*
CCOC(=O)c1cnn(CCOc2ccccc2)c1N | . | 4 | . | .
COC(=O)c1cn[nH]c1NC(=S)Nc1ccc(Cl)c(Cl)c1 | 1 | . | 2.5* | 10
Oc1c(Br)cc(/C=N/Nc2nnc3c(n2)[nH]c2ccccc23)c(Br)c1O | . | 89* | . | .
O=C(Cc1cccs1)Nc1nc2c(s1)CCCC2 | -5 | 4 | 0.9 | .
COc1ccc2nc(SCC(=O)Nc3ccc(C)cc3)[nH]c2c1 | . | 0 | . | .
O=C(Nc1ccc2c(c1)OCO2)C(c1ccccc1)N1CCCCC1 (centres undefined) | 2 | 6 | 0.9 | -1
c1ccc2[nH]c(SCc3ccc(-c4nnco4)cc3)nc2c1 | -3 | 8 | 2* | -6
CCC1(C)CC(CC#N)(c2ccccc2OC)CCO1 (centres undefined) | . | 104* | . | .
COc1cc(/C=N/NC(=O)COc2cccc(C)c2)ccc1OC(=O)c1ccco1 | . | 4 | . | .
Cc1[nH]n(-c2ccc([N+](=O)[O-])cc2)c(=O)c1C=NCCN1CCN(C(=O)c2ccccc2)CC1 | -6 | . | 2* | 1
Cc1oc(-c2ccc(Cl)cc2)nc1CN1CCCC(C(=O)N2CCN(C(=O)c3ccco3)CC2)C1 (centres undefined) | -5 | 6 | 1.5 | 64*
O=C1c2ccccc2CC1Sc1nnc(-c2ccccn2)o1 (centres undefined) | -4 | 5 | 2.6* | -16
SMILES | CD11b adhes enh | HePTP inh | PLAP activator | Mac1 fbg inh
N#C/C(=C/c1ccc(O)c([N+](=O)[O-])c1)C(=O)Nc1cccc(Br)c1 | . | 102* | . | .
O=C(O)C1Nc2ccc3ccccc3c2C2C=CCC12 (centres undefined) | . | 102* | . | .
Cc1ccc(Nc2nc3nonc3n3cnnc23)cc1C | . | 14 | . | .
Cc1ccc2[nH]c3nc(N/N=C/c4cc(Br)c(O)c(Br)c4)nnc3c2c1 | . | 2 | . | .
Cc1cccc(C(=O)N/C(=C/c2ccco2)C(=O)N2CCCC2)c1 | . | 2 | . | .
COc1ccc(CN2CCN(C(=O)c3cccc(F)c3)CC2)c(OC)c1OC | . | 3 | . | .
Cc1c(C#N)c(N)c(C(=O)c2ccc(Br)cc2)n1-c1ccc(Br)cc1 | . | 10 | . | .
O=S(=O)(Nc1ccc(S(=O)(=O)N2CCCCCC2)cc1)c1cccs1 | -3 | . | 1.4 | -3
CC1CCN(c2nc3ccccc3nc2C(C#N)S(=O)(=O)c2ccccc2)CC1 (centres undefined) | . | -2 | . | .
CC(C)NC(=O)c1sc2nc3c(c(-c4cccs4)c2c1N)CN(C)CC3 | -4 | . | 2* | -10
CCn1c(CNc2ccc(C(=O)O)cc2)nc2ccccc21 | -3 | . | 1.1 | 31
COc1cc(C=Nc2ccc(Nc3ccccc3)cc2)cc(Br)c1O | . | -3 | . | .
N#Cc1c2n(c3c(NCCCO)ncnc13)CCCCC2 | . | -7 | . | .
COc1ccc(-n2c(SCC(=O)NNC(=O)c3ccccc3C)nnc2-c2ccncc2)cc1 | . | . | 2.1* | .
CC1CCN(CC(O)COc2cccc(F)c2)CC1 (centres undefined) | -4 | 6 | 1.1 | 87*
O=C(Nc1cccc(-c2cn3ccccc3n2)c1)c1cccc(Br)c1 | . | 18 | . | .
Cc1ccc(C)c(NC(=S)NNC(=O)c2ccc(Br)o2)c1 | . | . | 2.3* | .
COc1ccc(/C=N/Nc2nc(-c3ccc(C)cc3)nc3ccccc23)cc1 | . | -5 | . | .
Nc1nc(Nc2ccc(Cl)cc2)nc2ccccc12 | -4 | . | 0.7 | 85*
CC(C)Cc1csc(NC(=O)c2ccc(Cl)cc2)c1C(=O)O | -7 | . | . | 100*
Cc1sc2nc3c4ccccc4c(NCc4ccco4)nn3c(=O)c2c1C | 44 | 41 | 1.5 | -3
CCOc1ccccc1CSc1nc2ccccc2[nH]1 | -1 | . | . | 25
COC1CCCCC1N1CCN(C(=O)c2ccccc2)CC1 (centres undefined) | . | 9 | . | .
O=C(Nc1ccccc1)c1ccc(NC2CCCCC2)c(S(=O)(=O)N2CCOCC2)c1 | 3 | . | 2.1* | -10
CC(C)(C)n1ncc2c(=O)n(Cc3ccc(Cl)cc3Cl)cnc21 | 5 | . | 1.1 | 50*
SMILES | CD11b adhes enh | HePTP inh | PLAP activator | Mac1 fbg inh
COc1ccc(N/C(N)=N/c2nc(CSc3ccc(Cl)cc3)cc(=O)[nH]2)cc1 | 2 | . | 2* | 8
Cc1cc(N2CCN(c3nc4ccccc4s3)CC2)n2ncnc2n1 | -12 | 10 | 1.4 | 74*
CCN1C(=O)/C(=C/c2c(NCCCn3ccnc3)nc3c(C)cccn3c2=O)SC1=S | . | -5 | . | .
CCOC(=O)N1CCC2(CC1)C(C#N)=C(N)Oc1c2c(C)nn1-c1cccc(Cl)c1 | -10 | -4 | 1.4 | 88*
Cc1c(NC(=O)CSc2nnc(-c3cccc(Cl)c3)o2)c(=O)n(-c2ccccc2)n1C | 3 | 6 | 1.6 | -21
CC(=O)OC(OC(C)=O)C12C=CC(O1)C1C(=O)N(c3cccc([N+](=O)[O-])c3)C(=O)C12 (centres undefined) | . | 3 | . | .
CCOc1cc(/C=C2/C(=O)NN(c3ccc(Br)cc3)C2=O)ccc1O | . | 0 | . | .
Cc1cc(C(=O)CSc2n[nH]c(N)n2)c(C)n1-c1cc(F)ccc1F | 0 | 11 | 2.4* | -10
Nc1cc(-c2ccccc2)nn1S(=O)(=O)c1ccc(F)cc1 | -2 | . | 0.4 | 63*
O=C(Cc1csc(N2CCOCC2)n1)N/N=C/c1ccc(Cl)cc1Cl | -3 | . | 1.6 | 55*
